Assay outcomes deposited in PubChem BioAssay by several laboratories.
Shown are actives, neighbours in structure and some others; about 1.3% of the full set was active somewhere.
NCOA1 inh: SRC1 coactivator transcriptional activity inhibitors, primary screen, cell-based, luminescence; Nuclear receptor coactivator 1 (Homo sapiens), Q15788; HEK293 GAL4-SRC1 luciferase reporter; inhibition, % at 3.6 µM; 0.12% of 360,000 active;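 active = inhibition above the campaign mean plus 3 SD, with each screening campaign given its own cutoff, cut at about 60% in these data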
Gli-Sufu block: Gli-Sufu pathway antagonists, primary screen, luciferase luminescence, Sufu-KO-LIGHT cells, uHTS; Sufu-KO-LIGHT fibroblasts, Gli luciferase reporter luminescence; inhibition, % at 5 µM; 0.74% of 340,000 active; AID 588413, 2011;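 active = inhibition above about 55%, limit read from the data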
COUP-TFII inh: NR2F2 transcriptional activity inhibitors, primary screen, cell-based, luciferase reporter, HEK293T, luminescence; HEK293T NGFI-A luciferase reporter; AID 686940, 2013; inhibition, % at 8.6 µM; 0.7% of 370,000 active;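 active = inhibition above a per-plate cutoff, mean inhibition of test wells between control levels plus 3 SD, cut at about 38% in these data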;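 note: cells cotransfected with COUP-TFII expression vector driving the NGFI-A reporter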
Target sequence (P24468 whole entry, looked up): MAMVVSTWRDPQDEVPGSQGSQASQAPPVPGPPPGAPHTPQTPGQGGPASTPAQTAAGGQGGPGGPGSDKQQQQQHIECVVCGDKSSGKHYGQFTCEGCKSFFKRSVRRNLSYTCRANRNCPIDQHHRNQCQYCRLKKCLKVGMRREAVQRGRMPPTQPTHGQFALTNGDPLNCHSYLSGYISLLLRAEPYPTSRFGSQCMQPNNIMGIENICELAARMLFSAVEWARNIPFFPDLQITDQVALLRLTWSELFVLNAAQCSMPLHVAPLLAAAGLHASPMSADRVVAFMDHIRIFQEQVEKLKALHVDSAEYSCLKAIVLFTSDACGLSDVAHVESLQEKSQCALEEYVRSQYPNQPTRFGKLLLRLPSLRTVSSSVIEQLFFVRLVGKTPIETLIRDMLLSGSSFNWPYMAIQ
NCOA3 inh: SRC3 coactivator transcriptional activity inhibitors, primary screen, cell-based, luminescence | HEK293 GAL4-SRC3 luciferase reporter | inhibition, % at 3.6 µM | 0.17% of 360,000 active;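 active = inhibition above a per-campaign cutoff, the mean of all compounds plus 3 SD, cut at about 60% in these data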;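 note: higher means less SRC3-driven luciferase light from the GAL4 reporter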
NCOA2 inhibitor: inhibition of GAL4-SRC2 driven luciferase reporter, primary screen, SRC2 inhibitor project, cell-based, luminescence | Nuclear receptor coactivator 2 (Homo sapiens), Q15596 | HEK293 GAL4-SRC2 luciferase reporter | inhibition, % at 9 µM | 0.17% of 370,000 active;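 active = inhibition above the mean inhibition of all tested compounds plus 3 SD, set per campaign, cut at about 52% in these data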
NR5A2 inv ag: LRH-1 (NR5A2) inverse agonists, primary screen, cell-based, luminescence, HEK293T, StAR-luciferase reporter; inhibition, % at 3.6 µM; Nuclear receptor subfamily 5 group A member 2 (Homo sapiens), O00482; 0.13% of 360,000 active; LRH-1 transfected, 24 h;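 active = inhibition above the mean inhibition of all tested compounds plus 3 SD, cut at about 73% in these data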
A number is an active result; . = inactive; / = no result given; ! = not active in a repeat.

SMILES	NCOA1 inh	Gli-Sufu block	COUP-TFII inh	NCOA3 inh	NCOA2 inhibitor	NR5A2 inv ag
CCCCCCCCN1C(=O)[C@@H](CC(=O)N2CCN(C(=O)c3ccco3)CC2)C[C@@]2(C(=O)OC)C1=C[C@H](C(C)C)O[C@@H]2C1CC1	/	/	.	/	.	/
Cc1ccc2c(Cl)cc(Cl)c(O)c2n1	.	59.5	.	.	.	.
O=c1c2ccccc2nc(/C=C/c2ccc([N+](=O)[O-])o2)n1CCCO	.	71	.	.	.	.
CCC(C)N(CC(=O)Nc1cccc(C)c1C)C(=O)CCl (stereo not drawn)	61.6	.	/	61.9	/	.
CC(C)CN1C(=O)C[C@@]2(C(=O)N(C)c3ccc(NC(=O)c4cc(F)ccc4F)cc32)C1c1ccccc1 (stereo partly drawn)	/	/	.	/	.	/
COc1ccc(/C=C/S(=O)(=O)NCc2ccccc2)c(CNC(=O)OC(C)(C)C)c1	/	/	.	/	.	/
Nn1c(SCC(=O)N2CCOCC2)nnc1-c1cc(-c2ccc(F)cc2)n[nH]1	/	/	.	/	.	/
CCCCCCCCCCCCCCCC[n+]1ccc(/C=N/O)cc1	.	73	38	.	.	.
CCCCCCCCNS(=O)(=O)/C=C/c1ccc(OC)cc1CNC(=O)OC(C)(C)C	/	/	.	/	.	/
COc1ccccc1NC(=S)NN=C(C)c1ccccn1	65.1	85.0	.	.	.	82.3
COc1ccc(N2CCN(C(=O)c3ccc(CNS(=O)(=O)c4ccc(C)cc4)cc3)CC2)cc1	.	.	.	.	.	.
COC[C@H]1CCCN1c1ccc2c(c1)O[C@H](C)CCN(C1CC1)S2(=O)=O	/	/	.	/	.	/
CCCCC1CCC(C(=O)OCC(=O)N(CCOC)c2c(N)n(Cc3ccccc3)c(=O)[nH]c2=O)CC1 (stereo not drawn)	.	.	.	.	.	.
Cc1ccc(-c2nnc(SCC(=O)c3ccc(O)c(O)c3)n2-c2ccc(Cl)cc2)cc1	/	/	.	/	.	/
COc1cccc(CN(C)C(=O)c2cccc(S(=O)(=O)N3CCN(Cc4ccccc4)CC3)c2)c1OC	.	.	.	.	.	.
Cc1ccc(NC2=C(Cl)C(=O)OC2OC(C)C)c(C)c1 (stereo not drawn)	.	.	.	.	.	.
Cc1noc(C)c1COC(=O)c1ccc(F)c(S(=O)(=O)N2CCCCC2)c1	.	.	.	.	.	.
COc1ccc(C)cc1Nc1n[n+](-c2ccccc2)c(-c2ccc(N(C)C)cc2)s1	.	61	.	.	.	.
O=C(c1cccc(F)c1F)N1CCCC(c2nc(-c3cccs3)no2)C1 (stereo not drawn)	/	/	.	/	.	/
O=S(=O)(c1ccc(NC(=S)NCc2cccnc2)cc1)N1CCCCC1	66.7	.	.	.	.	73.4
CC1CCCN(CCCNC(=O)c2ccc3c(c2)N(Cc2ccc(F)cc2)C(=O)c2ccccc2S3=O)C1 (stereo not drawn)	.	66	.	.	.	.
O=[N+]([O-])c1cc(Cl)cc(/C=N\Nc2ccccn2)c1O	.	56.8	.	.	.	.
CC(=NNC(=S)N(Cc1ccccn1)Cc1ccccn1)c1cnccn1	.	90	.	.	.	.
OCC1OC(n2cnc3c(NCc4ccccc4O)ncnc32)C(O)C1O (stereo not drawn)	.	.	.	61.7	.	89.7
CSc1ccc(-c2cnc(N3CCC(C(N)=O)CC3)s2)cc1	/	/	.	/	/	/
SMILES	NCOA1 inh	Gli-Sufu block	COUP-TFII inh	NCOA3 inh	NCOA2 inhibitor	NR5A2 inv ag
CCOc1ccc2c(c1)C(C)=CC(C)(C)N2S(=O)(=O)c1ccc(NC(C)=O)cc1	.	65.3	.	.	.	.
NC(=S)n1[nH]c(-c2ccc([N+](=O)[O-])cc2)c(N=Nc2ccc(Cl)cc2)c1=O	.	60	/	.	/	.
Cc1oc(-c2ccc(Cl)cc2)nc1CN1CCC(C(=O)N2CCN(Cc3ccccc3)CC2)CC1	.	.	39.0	.	.	.
O=C(Nc1ccc(S(=O)(=O)N2CCCCC2)cc1)c1ccc(CN2CCOCC2)cc1	.	.	/	.	/	.
NC(=O)C(C(=O)/C=C/c1ccc(Cl)cc1)=C1SCCS1	.	.	.	65.7	.	.
COC(=O)c1ccc2c(c1)C(C)(C)C(/C=C/c1ccc(O)cc1)=[N+]2C	.	66.0	.	.	.	.
CCc1ccc(C2=NNC(=Nc3cccc(S(=O)(=O)N(C)C)c3)SC2)cc1	.	.	40.8	.	.	.
COC(=O)[C@]12C[C@H](CC(=O)NCCCN3CCCC3=O)C(=O)N(Cc3ccc(Cl)cc3Cl)C1=C[C@H](C1CCCC1)O[C@@H]2C	/	/	.	/	.	/
Cc1cc2c(c(=O)o1)[C@@]1(C(=O)N(C)c3c(Br)cccc31)C1=C(CCCC1=O)O2	/	/	.	/	.	/
O=C(CSc1nc2ccccc2n1Cc1ccccc1Cl)N/N=C\c1cccc(Oc2ccccc2)c1	/	/	.	/	.	/
C/C(=N\NC(=O)c1nnn(-c2nonc2N)c1CN(C)c1ccccc1)c1ccccn1	.	77.8	/	.	/	.
CCN(CC)c1ccc2c(c1)OC(N)=C(C#N)C2c1cccnc1 (stereo not drawn)	.	62	.	.	.	.
COC(=O)[C@]12C[C@H](CC(=O)NCCc3ccccc3OC)C(=O)N(Cc3ccc(Cl)cc3Cl)C1=C[C@H](C(C)C)O[C@@H]2C1CC1	/	/	.	/	.	/
O=c1c2ccccc2[nH]n1[C@@H](Cc1ccccc1)Cn1cc(-c2ccc(-c3ccccc3)cc2)nn1	/	/	.	/	.	/
CCOC(=O)Cn1cc(CN2CCS(=O)(=O)N(Cc3ccc(C)cc3)C(C(=O)OC)C2)nn1 (stereo not drawn)	/	/	.	/	.	/
CC1CCC2(CC1)CCN(CCCOC(=O)Nc1cccc(F)c1)C2=O (stereo not drawn)	/	/	.	/	.	/
COC(=O)C1CN(Cc2ccccc2)CCS(=O)(=O)N1Cc1ccc(OC)cc1 (stereo not drawn)	/	/	.	/	.	/
N#Cc1c([N+](=O)[O-])cc([N+](=O)[O-])cc1S(=O)(=O)Cc1ccccc1	.	.	.	.	61	.
CCc1cccc2sc(N3CCN(C(=O)c4ccc([N+](=O)[O-])o4)CC3)nc12	.	76	/	.	/	.
Cc1ccc2nc(C(F)(F)F)c(C#N)c(N)c2c1	.	.	.	.	54	.
O=C(O)CCSc1ncnc2sc(-c3ccccc3)cc12	.	.	.	.	81	.
CCCCCCCOC(=O)C[N+](C)(C)CCOC1CC2CCC1(C)C2(C)C (stereo not drawn)	.	81.6	.	.	.	.
C[C@H]1[C@@H](OC(=O)NCc2ccc(Cl)cc2)CC[C@@]23CCCN2C(=O)CCC[C@@H]13	/	/	.	/	/	/
CC(=NNC(=S)Nc1cccc(C)c1)c1ccccn1	72.9	82.0	.	72.2	.	86.0
O=C(CCl)N(c1ccc(Cl)cc1)c1c[nH]c2ccccc12	.	88	.	.	.	.
Cc1nc2ccc(NS(=O)(=O)c3ccc4c(c3)OCCO4)cc2s1	.	.	65.1	.	.	.
O=S(=O)(Nc1cc(Sc2cccc3cccnc23)c(O)c2ccccc12)c1ccc(F)cc1	/	96	.	/	.	/
